RecA intein inh – inhibitors of M. tuberculosis RecA intein splicing | P9WHJ3 | cell-free RecA intein splicing, fluorescence | inhibition, % (test concentration not listed) | 290,000 tested, 0.75% active; in the data active = inhibition above about 30%; inconclusive = no clear call, values can overlap the other calls
Mtb betalactam – beta-lactam sensitization of Mtb H37Rv. M. tuberculosis H37Rv growth with meropenem, percent inhibition. inhibition, % at 25 µM. 330,000 tested, 0.27% active; call rule not given here;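 also: growth measured after seven days incubation then overnight dye step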
UGM FP inh – blocks M. tuberculosis UGM enzyme | purified UGM, fluorescence polarization probe displacement | inhibition, % at 10 µM | 320,000 tested, 0.06% active | AID 504406; in the data active = inhibition above about 10%, passing the limit was not always enough; inconclusive = no clear call, values can overlap the other calls
Rv3671c inh – inhibitors of M. tuberculosis serine protease Rv3671c; inhibition, % at 5.96 µM; 320,000 tested, 0.048% active; in the data active = inhibition above about 38%;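 also: extracellular domain of Rv3671c used as enzyme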
Target sequence (P9WHR9 whole entry, looked up, the tested form may be a part): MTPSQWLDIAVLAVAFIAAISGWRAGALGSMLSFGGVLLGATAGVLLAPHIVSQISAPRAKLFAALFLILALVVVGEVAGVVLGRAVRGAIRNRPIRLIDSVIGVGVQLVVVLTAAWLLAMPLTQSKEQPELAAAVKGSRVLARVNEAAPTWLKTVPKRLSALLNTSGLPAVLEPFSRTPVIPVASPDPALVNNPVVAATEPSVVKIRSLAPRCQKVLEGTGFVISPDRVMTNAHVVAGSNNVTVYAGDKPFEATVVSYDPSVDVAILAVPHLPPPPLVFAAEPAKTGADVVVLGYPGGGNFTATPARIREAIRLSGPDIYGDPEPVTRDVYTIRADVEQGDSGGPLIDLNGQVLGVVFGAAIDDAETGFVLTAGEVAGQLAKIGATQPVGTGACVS
GDH-TPI counter-1 – inhibits GDH-TPI coupling enzymes, artifact for Mtb FBA screen; GDH-TPI coupled enzyme counterscreen, NADH absorbance; inhibition, % at 4.8 µM; 360,000 tested, 1.2% active; AID 588335; in the data active = inhibition above about 30%
Mtb FBA inh – inhibits M. tuberculosis FBA enzyme; purified M. tuberculosis FBA, fluorescence read-out; P9WQA3; AID 588726; 360,000 tested, 2.3% active; inhibition, % at 1 µM
Mtb FBA confirm – confirmation of M. tuberculosis fructose-bisphosphate aldolase inhibitors; purified M. tuberculosis FBA, fluorescence read-out; inhibition, % at 1 µM; shares compounds with Mtb FBA inh; 5,600 tested, 78% active
GDH-TPI counter-2 – GDH-TPI inhibition counter-screen for FBA inhibitors; 5,600 tested, 81% active; GDH-TPI coupled enzyme counterscreen, fluorescence; AID 652141; inhibition, % at 1 µM; shares compounds with Mtb FBA inh; in the data active = inhibition above about 10%
A number is an active result; 0 = inactive; ? = inconclusive; - = not tested or not shown; + = active, no number. A selection: hits, their analogues and other compounds. The true share with any hit is near 4%. Rule as the data show it, unless noted: active = inhibition above about 27%; inactive = the rest.

SMILES	RecA intein inh	Mtb betalactam	UGM FP inh	Rv3671c inh	GDH-TPI counter-1	Mtb FBA inh	Mtb FBA confirm	GDH-TPI counter-2
CC(=O)Nc1cccc(S(N)(=O)=O)c1C	0	0	0	0	0	0	-	-
COc1ccc(C(=O)c2sc3nc(-c4ccc(OC)cc4)ccc3c2N)cc1	0	0	0	0	0	34	28	31
Cc1nn(C)cc1CN(C)C(=O)C1CCC(=O)N(CCc2cccc(F)c2)C1 (stereo not given)	-	-	-	-	0	0	-	-
NCCS(=O)(=O)O	0	0	0	0	0	0	-	-
COc1ccc(CCNC(=O)C(=O)c2cn(CC(=O)N3CCOCC3)c3ccccc23)cc1OC	0	0	0	0	0	27	+	+
COc1ccc2oc(-c3ccccc3)c(C(N)=O)c2c1	0	0	0	0	0	99.0	109.5	87.8
CC(C)(C)CC(C)(C)Nc1c(-c2ccc(O)cc2)nc2cnccn12	0	0	0	0	0	59.2	+	+
CN(C)c1ccc(/C=N/N=C(N)N)cc1[N+](=O)[O-]	0	0	0	0	0	80	198	132
CCOC(=O)N1CCC(NC(=O)CCc2c(C)nc3c(c(C)nn3-c3ccccc3)c2C)CC1	-	-	-	-	0	0	-	-
COCCCNc1nc(N)c([N+](=O)[O-])c(NCc2ccccc2)n1	0	0	0	0	0	0	-	-
COc1ccc(OC)c(/C=C/C(=O)N2CCN(S(=O)(=O)c3ccc(C)cc3C)CC2)c1	-	0	-	0	0	29	0	0
CN(C)C1=NCC(CSC(=N)N)S1 (stereo not given)	0	0	0	0	0	68	200	175
COC(=O)c1sc(NC(=O)CN2CCN(c3cccc(Cl)c3)CC2)c(C(=O)OC)c1C	-	-	-	-	0	0	-	-
Cc1cccc(-c2cc(C(=O)NCc3ccccn3)c3ccccc3n2)c1	0	0	0	0	0	0	-	-
COc1ccc(CC(=O)Nc2ccc(N(C)C)c3ccccc23)cc1	0	0	0	0	0	33.6	+	128.2
O=C(O)C1CCCCC1C(=O)NCc1ccc2c(c1)OCO2 (stereo not given)	0	0	0	0	0	90	+	162
COc1cc(CCC(=O)OCC(=O)Nc2ccc(F)c(F)c2)cc(OC)c1OC	0	0	0	0	0	0	-	-
C/C(=N\NC(=O)c1cccc2ccccc12)c1ccccn1	0	-	-	-	0	0	-	-
CCn1c(-c2cc(-c3ccc(OC(C)C)cc3)nc3ccccc23)n[nH]c1=S	0	0	0	0	0	82.7	0	0
CCn1c(SCC(=O)N2CCOCC2)nnc1-c1cccs1	0	0	0	0	0	70	142	117
CCOC(=O)Cc1csc(/N=C/c2c(O)n(-c3ccccc3C(F)(F)F)c(=O)c3ccccc23)n1	0	0	0	0	0	105	86	58
O=C(COc1cc2oc(=O)c3c(c2cc1Cl)CCCC3)N1C[C@H]2C[C@@H](C1)c1cccc(=O)n1C2	0	0	0	0	0	35	122	87
CCCCOc1ccc(C(=O)N/C(=C/C=C/c2ccccc2)C(=O)NCCCO)cc1	0	0	0	0	0	0	-	-
COCOCCn1cc(CN2CCS(=O)(=O)N(Cc3ccc(-c4ccc(Cl)nc4)cc3)C(C(C)C)C2=O)nn1 (stereo not given)	-	-	-	-	0	0	-	-
Cc1c(CCC(=O)O)c(=O)oc2cc(OCc3ccccc3Br)ccc12	0	0	0	0	0	61	99	69
SMILES	RecA intein inh	Mtb betalactam	UGM FP inh	Rv3671c inh	GDH-TPI counter-1	Mtb FBA inh	Mtb FBA confirm	GDH-TPI counter-2
O=C(c1ccc2c(c1)OCCO2)C1CCN(C(=O)Nc2ccccc2F)CC1	0	0	0	0	0	29	71	62
COc1ccc(/C=N\NC(=O)CCc2c(C)n[nH]c2C)c(OC)c1OC	0	0	0	0	0	0	-	-
Cc1cc(C(=O)CCC(=O)Nc2cccc(F)c2)c(C)s1	-	-	-	-	0	0	-	-
C/C(=N\Nc1ccccn1)c1ccc(C(C)C)cc1	0	0	0	0	0	0	-	-
CCC1CCCCN1Cc1c(O)ccc2c(=O)c(-c3ccccc3OC)coc12 (stereo not given)	0	0	0	0	0	83	43	31
CCCCc1cc(=O)oc2c(CN(CC)CC)c(O)c(Cl)cc12	0	0	0	0	0	-	-	-
CCCCn1nc2cc(C(=O)N[C@H](C)C3CCCCC3)ccc2c1OCC	0	0	0	0	0	53	45	39
COc1ccc(C2CC(c3ccccc3OC(C)=O)=NN2C(=O)/C=C/c2ccccc2)cc1OC (stereo not given)	0	0	0	0	0	0	-	-
Cc1cccc(-c2oc3ccc(-c4ccc5c(c4)OCO5)cc3c2C(=O)OCc2ccc(O)cc2)c1	0	0	0	0	0	0	-	-
COc1cccc(CNc2nc(NCC3CC3)nc3ccsc23)c1	-	-	-	-	0	0	-	-
COc1ccc2oc(=O)c(C(=O)N3CCN(C(=O)c4ccccc4)CC3)cc2c1	0	0	0	0	0	27	119	92
NC(N)=N/N=C/c1ccc(N(c2ccccc2)c2ccccc2)cc1	0	0	0	0	0	104	71	49
O=c1c(-c2ccccc2Cl)coc2c(CN3CCCCC3)c(O)ccc12	0	0	0	0	0	80	64	60
COC(=O)c1oc2ccc(OC)cc2c1N	0	0	0	0	0	29	+	166
COc1ccc(C2=NC(=O)NC2c2ccc(OC)cc2)cc1 (stereo not given)	0	0	0	0	0	0	-	-
COc1ccc(CNc2nc(C)cc(C)c2C#N)cc1	-	0	0	0	0	29.0	40.4	26.2
CC(C)(C)c1ccc2cccc(F)c2n1	-	-	-	-	-	0	-	-
c1ccc2c(N3CCCCC3)nc(N3CCCC3)nc2c1	0	0	0	0	0	0	-	-
Cc1cccc(-n2c(C)cc(C=C(C#N)C#N)c2C)c1	0	0	0	0	0	0	-	-
O=S(=O)(Nc1cccc(-c2cn3cccnc3n2)c1)c1ccc(Cl)cc1	0	0	0	0	0	56	0	0
COc1cc([C@@H]2Oc3cc(C4Oc5cc(O)cc(O)c5C(=O)[C@H]4O)ccc3O[C@H]2CO)ccc1O (stereo not given in full)	-	0	0	0	0	0	-	-
CCOC(=O)N1CCN(C(=O)c2cc(C)c3c(C)nn(-c4ccccc4)c3n2)CC1	0	0	0	0	0	66	0	0
Cc1ccc(-c2cnc3cccnn23)cc1F	-	-	-	-	0	60	0	0
CCc1ccc(C(=O)COC(=O)C2=NN(c3ccccc3)C(=O)CC2)cc1	-	0	0	0	0	0	-	-
CCCn1c(=O)[nH]c(=O)c2c(C(=O)OCC)cc(-c3cccs3)nc21	0	0	0	0	0	89	100	87
COc1ccc(C(=O)NC(=S)Nc2ccc(S(=O)(=O)Nc3cc(OC)nc(OC)n3)cc2)cc1	0	0	0	0	0	0	-	-
Cn1c2ccc(F)cc2c2ncn(Cc3ccccn3)c(=O)c21	0	0	0	0	0	27.5	47.1	40.9
CC1C(=O)N2CCCc3cc(NC(=O)C(=O)NCc4ccccn4)cc1c32 (stereo not given)	0	0	0	0	0	0	-	-
Nc1cc(Cl)ccc1C(=O)OCC(=O)N1CCOCC1	0	0	0	0	0	44	63	53
O=c1[nH]c2cc3c(cc2cc1C(c1nnnn1C1CCCC1)N1CCSCC1)OCCO3 (stereo not given)	0	0	0	0	0	30.6	143.8	91.3
